High-throughput results as filed in PubChem.
Only some compounds are listed: those with a hit (about 3.5% of all), similar ones and a draw of the others.
Anthrax LF inh2 – Bacillus anthracis LF protease inhibitors, primary screen, biochemical, multiplex microsphere, MLPCN library | Lethal factor (Bacillus anthracis), P15917 | multiplex microsphere protease cleavage assay | inhibition, % at 10 µM | 0.12% of 360,000 active; also: plate controls were buffer without enzyme for full effect and enzyme alone for no effect
BoNT-A LC inh2 – BoNT/A light chain protease inhibitors, primary screen, biochemical, flow cytometry, MLPCN library; 0.17% of 360,000 active; inhibition, % at 10 µM; multiplex microsphere protease substrate cleavage; also: plate controls were buffer without enzyme for full effect and enzyme alone for no effect
BJeLR lethal – MLPCN primary cell-based screen for lethality selective to Ras in HRASV12 cells. 0.17% of 300,000 active. AID 1554, 2009. inhibition, % (no concentration beside the values). BJeLR (HRASV12) viability, CellTiter-Glo ATP luminescence, 48 h; in the data active = inhibition above about 50%; inconclusive = no clear call, values can overlap the other calls
BoNT-F LC inh – BoNT/F light chain protease inhibitors, primary screen, biochemical, flow cytometry, MLPCN library | AID 588497, 2011 | inhibition, % at 10 µM | Multiplex microsphere protease cleavage assay | 0.22% of 360,000 active | Botulinum neurotoxin type F light chain protease (Clostridium botulinum); in the data active = inhibition above about 35%, passing the limit was not always enough; inconclusive = no clear call, values can overlap the other calls; also: plate controls were buffer without enzyme for full effect and enzyme alone for no effect
Autofluor counter – counter-screen for toxin protease inhibitors: compound fluorescence; compound autofluorescence counterscreen, microsphere flow cytometry; hits give high values; fluorescence intensity (concentration not given with the values); 3.1% of 360,000 active; in the data active = fluorescence intensity above about 16000; inconclusive = no clear call, values can overlap the other calls
* hit, by the source's call; ? = inconclusive; · = no result shown. Rule as the data show it, unless noted: active = inhibition above about 30%; inconclusive = no clear call, values can overlap the other calls; inactive = below that.

SMILES	Anthrax LF inh2	BoNT-A LC inh2	BJeLR lethal	BoNT-F LC inh	Autofluor counter
O=C(CSc1ncccn1)NCc1ccccc1Cl	-2	?	-1	-4	21734*
O=c1nc2ccccc2c2n1CC(CN1CCN(c3ccc(F)cc3)CC1)N2 (stereo not drawn)	-2	1	4	7	2809
O=C(Nc1ccc2c(c1)OCCO2)c1[nH]c(C(F)(F)F)nc1-c1ccccc1	3	0	·	2	5227
Cc1ccc2[nH]c(=O)c(CN(CCCN3CCOCC3)C(=O)NC3CCCCC3)cc2c1	-1	?	-5	-2	22874*
CCC(C)NC(=O)C1CCN(c2nc(C)cc(C)n2)CC1 (stereo not drawn)	-4	2	0	3	8329
COCCn1c(=NC(=O)C(C)(C)C)sc2cc([N+](=O)[O-])ccc21	0	0	0	-2	2373
CCCn1c(SCC(=O)c2cc(OC)ccc2OC)nc2c1c(=O)n(C)c(=O)n2C	-1	-2	·	-2	21330*
O=C(NNc1ncc(C(F)(F)F)cc1Cl)c1ccc(Cl)c(Cl)c1	·	·	7	·	·
Cc1cc(C)cc(OCC(=O)OCC(=O)NC2CC2)c1	-5	0	·	-3	4236
CC(C)CNS(=O)(=O)c1ccc(S(=O)(=O)N2CCCN(Cc3ccccc3)C2)cc1	0	-5	4	-6	21949*
Cn1c(=O)[nH]c(=O)c2c1nc(OC(=O)c1ccccc1)n2CC(O)COc1ccccc1 (stereo not drawn)	-2	-1	13	14	2908
CCOC(=O)Cc1csc(NC(=O)c2sc3nc4c(C)cc(C)cc4cc3c2N)n1	10	11	-5	8	11500
CC1(C(=O)NCc2ccc(C(F)(F)F)cc2)CCN1C1Cc2ccccc2C1 (stereo not drawn)	-6	0	·	3	3547
Cc1cccc(NC(=O)COc2ccc3c(c2)CCC3)n1	-5	4	·	13	4094
Fc1ccc2c(c1)C(c1ccc(N3CCOCC3)cc1)=NNC(c1cccs1)=N2	-2	?	2	3	19055*
O=C(O)c1ccc(NC(=S)NC(NC(=O)c2ccco2)C(Cl)(Cl)Cl)cc1 (stereo not drawn)	-5	-4	0	-9	25206*
Brc1ccc2c(c1)C(c1ccc(N3CCOCC3)cc1)=NNC(c1cccs1)=N2	-8	3	4	-1	19294*
Cc1ccc(-c2noc(CN(C(=O)C34CC5CC(CC(C5)C3)C4)C(C)C)n2)cc1	-3	0	-4	-2	22906*
CC(C)C(C(=O)NCC1CCCO1)N(C(=O)CNS(=O)(=O)c1ccc(F)cc1)C1CCCCC1 (stereo not drawn)	-1	0	-2	-4	5761
CC(C)=C[C@H]1C[C@H](C)[C@H]2CC[C@H](C)c3c(O[C@@H]4O[C@@H](C)[C@@H](O)[C@@H](O)[C@@H]4O)c(O)c(C)c1c32	2	0	·	-2	5101
Cn1nnnc1SCC(=O)c1ccc2c(c1)OCCO2	-5	0	-4	6	3907
NC(=O)Nc1ccc(F)cc1	-5	0	-2	-7	3260
COC(=O)c1sccc1-c1ccc(C(=O)Nc2ccccc2)o1	1	?	-2	2	19373*
COc1cccc(-n2nnc3c(=O)n(Cc4ccc(Cl)cc4)cnc32)c1	0	-1	-1	-1	21157*
CC1=CC(=C(C#N)c2nc3ccccc3s2)C=C(C)N1c1ccc(F)cc1	20	36*	-4	15	3300
CCOC(=O)CSc1nnc(CNC(=O)c2ccc(OC)cc2)n1C1CCCCC1	-5	0	4	-4	6088
Cc1cc(=O)n(-c2ccc3ccccc3n2)[nH]1	1	0	-2	0	17043*
O=c1cc(-c2ccccc2)nc(SCc2ccc(F)cc2)[nH]1	-1	0	-10	1	2557
CNC(=O)c1cc(S(=O)(=O)N(C)C)ccc1Cl	-2	1	·	0	22686*
CCN1CCN(C(c2cccs2)C(C)NC(=O)c2ccco2)CC1 (stereo not drawn)	0	0	-5	2	23437*
